Measurements as given in PubChem BioAssay.
Where “and” joins values, the source holds several entries; their conditions need not be identical. Equal entries are not always repeated. Calls of active or inactive are those of the source.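 The calls were made as follows, unless noted: active = normalized viability below 100% at a tested concentration; inactive = the rest.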

How the values were obtained:
[1] = hESC survival regulators, cell-based (AID 493140; call rule not given here;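 also: cells exposed to compounds for four days before counting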); conditions: human embryonic stem cell survival screen; stronger effect = higher value
[2] = stimulators of insulin release from INS-1E, primary screen, cell-based, 5 mM glucose, NPC library (AID 1117329;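 active = compound raises insulin release from rat beta cells at 5 mM glucose, no numeric limit stated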); conditions: rat INS-1E insulin secretion, at 10 µM, stronger effect = higher value
[3] = growth inhibition of GSK3B-pretreated HCT116 cells – cell-based, CellTiter-Glo, 0.2 to 20 µM (AID 1117336;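 active = compounds lowering colon cancer cell viability after pretreatment blocking the GSK3B kinase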); conditions: HCT116 viability after GSK3B inhibitor, at 20 µM, stronger effect = higher value
[4] = inhibition of endothelial tube formation, primary screen, imaging, VEGF stimulated, CD31 staining, tube area, NPC library (AID 1117340;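 active = compound that reduces growth-factor-driven endothelial tube area in a mixed cell culture, no cutoff stated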); conditions: VEGF-stimulated ADSC/ECFC co-culture, at 10 µM, stronger effect = higher value
[5] = glucagon-like peptide 1 release enhancers, primary assay, NCI-H716 cell line, NPC library (AID 1117341;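 active = compound raises GLP1 secretion from the human gut endocrine cells, with no numeric limit stated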); conditions: NCI-H716 cells, at 10 µM, stronger effect = higher value
[6] = HCT116 colon cancer cell growth inhibition, primary screen, CellTiter-Glo luminescence, NPC library (AID 1117342;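 active = compounds that lower survival of HCT116 colon cancer cells in the luminescence readout, no numeric limit stated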); conditions: at 20 µM (top of the series)
[7] = CellTiter-Glo luminescent readout of SW480 viability loss, NPC library primary (AID 1117343;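 active = compounds that lower viability of the colon cancer cells in the luminescence readout, with no numeric limit stated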); conditions: CellTiter-Glo luminescence; at 20 µM (top of the series) unless noted
[8] = decreased DLD-1 cellular survival, CellTiter-Glo luminescent readout, NPC compound collection, primary HTS (AID 1117346;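 active = compounds that lower survival of DLD-1 colon cancer cells in the luminescence readout, no cutoff given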); conditions: DLD-1 viability, CellTiter-Glo luminescence; at 20 µM (top of the series)
[9] = molecular target: 6-phosphogluconate dehydrogenase, decarboxylating (Homo sapiens) (UniProt P52209); experiment: 6PGD enzyme inhibitors, primary screen, biochemical, human, recombinant enzyme, NADPH absorbance (AID 1159550;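 active = at least 20% inhibition of 6-phosphogluconate dehydrogenase activity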); conditions: recombinant 6PGD, NADPH absorbance 341 nm; at 10 µM; stronger effect = higher value
6-phosphogluconate dehydrogenase, decarboxylating (Homo sapiens), sequence (P52209 whole entry, looked up): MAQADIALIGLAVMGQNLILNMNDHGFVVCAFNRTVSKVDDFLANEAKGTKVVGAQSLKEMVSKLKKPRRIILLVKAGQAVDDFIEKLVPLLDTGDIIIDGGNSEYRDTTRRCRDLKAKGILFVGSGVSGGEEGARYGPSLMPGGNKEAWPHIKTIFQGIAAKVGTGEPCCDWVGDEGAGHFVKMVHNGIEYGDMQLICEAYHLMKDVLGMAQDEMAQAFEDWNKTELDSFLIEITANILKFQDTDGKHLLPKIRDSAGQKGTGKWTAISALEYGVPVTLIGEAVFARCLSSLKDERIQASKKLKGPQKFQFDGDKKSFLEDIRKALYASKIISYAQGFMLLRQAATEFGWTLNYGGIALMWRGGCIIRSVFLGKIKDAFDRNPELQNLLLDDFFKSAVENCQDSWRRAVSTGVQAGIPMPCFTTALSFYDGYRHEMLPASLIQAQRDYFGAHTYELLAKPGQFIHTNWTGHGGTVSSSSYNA

[10] = differential killing of epithelial or mesenchymal cells, primary screen, imaging, PC-3E GFP, TEM4-18 mCherry, co-culture (AID 1345086;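 active = compounds killing one labelled cell type while sparing the other, by normalised counts and ratio limits, not self-fluorescent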;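 also: cells exposed to compound for 72 h before imaging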;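 as to red/green cell ratio (normalised): normalised mesenchymal count divided by normalised epithelial count so high means epithelial killing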); conditions: imaging cell counts, at 1 µM
[11] = survival rescue of mitochondrial mutant cells in low glucose, primary screen, MELAS cybrids, Rieske KO mouse fibroblasts, CellTiter-Glo (AID 1508586;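 active = mean z-score across replicates of 1.96 or higher in either the MELAS or the Rieske mutant cell line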;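 also: z relative to plate mean and SD of compound and empty wells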)
[12] = molecular target: NAD(+) hydrolase SARM1 (Homo sapiens) (UniProt Q6SZW1); experiment: SARM1 TIR NADase inhibitors, cell lysate, NAD-Glo luminescence (AID 1508614;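 active = compound whose remaining NAD level is above about 45 nM, limit read from the data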;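 also: higher remaining NAD means stronger inhibition of SARM1 NADase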); conditions: SAM-TIR HEK293T lysate NADase, at 1 µM, stronger effect = higher value
NAD(+) hydrolase SARM1 (Homo sapiens), sequence (Q6SZW1 whole entry, looked up, the tested form may be a part): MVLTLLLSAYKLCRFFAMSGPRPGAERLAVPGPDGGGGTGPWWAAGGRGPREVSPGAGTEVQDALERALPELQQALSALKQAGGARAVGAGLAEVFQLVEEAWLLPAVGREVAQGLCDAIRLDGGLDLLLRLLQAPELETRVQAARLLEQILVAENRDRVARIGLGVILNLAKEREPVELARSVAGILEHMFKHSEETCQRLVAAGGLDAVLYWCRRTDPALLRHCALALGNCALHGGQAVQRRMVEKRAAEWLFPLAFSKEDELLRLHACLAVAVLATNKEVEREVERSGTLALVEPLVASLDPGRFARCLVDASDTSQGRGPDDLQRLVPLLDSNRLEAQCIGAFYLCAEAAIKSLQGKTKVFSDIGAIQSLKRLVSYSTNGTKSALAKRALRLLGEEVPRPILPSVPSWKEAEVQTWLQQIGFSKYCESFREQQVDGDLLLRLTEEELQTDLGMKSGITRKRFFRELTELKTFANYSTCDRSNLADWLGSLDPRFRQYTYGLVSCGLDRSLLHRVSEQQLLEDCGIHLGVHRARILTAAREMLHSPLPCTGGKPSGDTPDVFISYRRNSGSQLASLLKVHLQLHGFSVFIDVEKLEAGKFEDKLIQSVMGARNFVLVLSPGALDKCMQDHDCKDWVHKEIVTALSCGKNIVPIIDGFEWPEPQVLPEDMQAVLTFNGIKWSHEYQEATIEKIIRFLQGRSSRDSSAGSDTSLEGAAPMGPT

[13] = molecular target: Mitogen-activated protein kinase 7 (Homo sapiens) (UniProt Q13164); experiment: ERK5 transactivation activators in reporter cells, primary screen, cell-based, HTS (AID 1508626;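 active = luciferase signal above three times the same-plate solvent-only control wells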;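 also: luciferase driven by Gal4-ERK5 fusion binding five Gal4 sites before minimal TATA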); conditions: HeLa Gal4-ERK5 transactivation, 18 h, at 5 µM, stronger effect = higher value
Mitogen-activated protein kinase 7 (Homo sapiens), sequence (Q13164 whole entry, looked up, the tested form may be a part): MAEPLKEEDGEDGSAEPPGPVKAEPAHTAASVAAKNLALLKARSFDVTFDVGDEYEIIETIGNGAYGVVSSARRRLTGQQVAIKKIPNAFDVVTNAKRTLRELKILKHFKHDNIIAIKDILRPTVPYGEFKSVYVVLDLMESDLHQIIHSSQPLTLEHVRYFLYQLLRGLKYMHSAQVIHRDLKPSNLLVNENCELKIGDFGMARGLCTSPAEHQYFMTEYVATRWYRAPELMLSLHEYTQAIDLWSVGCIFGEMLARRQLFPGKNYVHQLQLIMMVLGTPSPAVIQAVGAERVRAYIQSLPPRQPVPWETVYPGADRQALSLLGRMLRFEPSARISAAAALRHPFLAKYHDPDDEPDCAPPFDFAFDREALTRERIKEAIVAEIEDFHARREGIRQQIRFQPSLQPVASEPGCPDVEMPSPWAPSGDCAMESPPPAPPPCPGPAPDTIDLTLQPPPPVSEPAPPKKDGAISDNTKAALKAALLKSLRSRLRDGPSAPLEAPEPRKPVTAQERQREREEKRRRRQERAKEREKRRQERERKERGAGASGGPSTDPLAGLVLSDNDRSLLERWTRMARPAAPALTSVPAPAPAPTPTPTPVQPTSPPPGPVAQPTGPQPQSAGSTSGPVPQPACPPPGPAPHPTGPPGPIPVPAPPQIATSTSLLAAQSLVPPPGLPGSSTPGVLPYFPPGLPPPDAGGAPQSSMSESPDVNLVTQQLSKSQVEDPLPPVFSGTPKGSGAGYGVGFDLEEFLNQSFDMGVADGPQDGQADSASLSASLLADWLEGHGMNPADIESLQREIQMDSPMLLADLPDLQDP

[14] = viability rescue of complex I mutant cybrids, primary screen, cell-based, galactose medium, ATP luminescence (AID 1645843;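 active = z-score of at least 1.8 in each of two replicates, scored against plate mean and spread of sample wells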;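 also: positive z means more ATP and so rescue of galactose-driven cybrid death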); conditions: complex I mutant cybrid cells, 72 h, stronger effect = higher value
[15] = stimulators of nuclear beta-catenin in C2C12, primary screen, imaging, WNT3A-conditioned medium, mouse C2C12, NPC library (AID 1117326; in the data active = nuclear beta-catenin stimulation mostly above about 4.2%, no sharp cut-off; inactive = mostly below about 10%); conditions: stronger effect = higher value
[16] = sensitizers of A549 cells to miR-34 induction, primary screen, imaging, A549 dox-inducible miR-34, nuclei and caspase counts (AID 1347080;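 active = compounds whose cell count with miR-34 switched on is under 0.7 times the count with it off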); conditions: A549 miR-34 inducible, Hoechst nuclei count, 48 h
[17] = ovarian cancer cell viability with rucaparib, profiling panel, oncology-focused library, rucaparib conditional (AID 1508598); conditions: patient-derived ovarian cancer cells, CellTiter-Glo viability, 144 h, stronger effect = lower value
[18] = MELAS cybrid survival, CellTiter-Glo 48 h, stronger effect = higher value
[19] = Rieske KO mouse fibroblast survival, CellTiter-Glo 72 h
[20] = stronger effect = lower value, cell number ratio, induced over uninduced
[21] = measured here: relative caspase fold change +Dox/-Dox
[22] = measured here: total cells with miR-34 induction, stronger effect = lower value
[23] = measured here: total cells without miR-34 induction

Cc1cc(NS(=O)(=O)c2ccc(N)cc2)no1
1.05: normalised cell number ([10]; measured here: epithelial PC-3E GFP cell survival)
1.32: normalised cell number ([10]; measured here: mesenchymal TEM4-18 mCherry cell survival)
inactive: survival [1] 30.6 | insulin secretion stimulation [2] -2.1% | viability decrease [3] 1.7% | tube area decrease [4] 1.9% | GLP1 secretion stimulation [5] 1.9% | inhibition of viability [6] -6.5% | viability decrease (inhibition) [7] -7.9% | viability decrease (inhibition) [8] 3.95% | inhibition [9] 11.1% | red/green cell ratio (normalised) ([10]; actives lie on both sides, counts scaled to control wells, 1 = unselective) 1.25 | z-score [11, 18] -0.296 and -0.181 | remaining NAD [12] 10 nM | luciferase signal [13] 64 AU | z-score [14] 0.255
-0.35 and -0.048: z-score [11, 19]

CCN(CC)CCOc1ccc(Cc2ccccc2)cc1
8600: cell count [16, 23]
active: viability decrease [3] 67.3% | inhibition of viability [6] 67.4% | viability decrease (inhibition) [7] 83.4% | viability decrease (inhibition) [8] 55.9%
inactive: nuclear beta-catenin stimulation ([15]; at 10 µM) 2.1% | fold change [16, 20] 0.97 | z-score [14] -0.96
0.737: fold change [16, 21]
14.6%: nuclear beta-catenin stimulation ([15]; stimulation, at 2 µM)
8340: cell count [16, 22]

Cc1ccc(-n2nc(C(C)(C)C)cc2NC(=O)Nc2ccc(OCCN3CCOCC3)c3ccccc23)cc1
7%: nuclear beta-catenin stimulation ([15]; stimulation, at 2 µM)
active: viability decrease [3] 73% | inhibition of viability [6] 66.5% | viability decrease (inhibition) [7] 64.1% | viability ([17]; at 0.00122 µM, OCI-C5x cells, with rucaparib 10 µM, 100% = cells with rucaparib alone) 97.2% | viability ([17]; at 0.00122 µM, OCI-P5x cells, with rucaparib 20 µM, 100% = cells with rucaparib alone) 97.9% | viability ([17]; at 0.00488 µM, OCI-P5x cells, with rucaparib 20 µM, 100% = cells with rucaparib alone) 91.6% | viability ([17]; at 0.313 µM, OCI-P5x cells, with rucaparib 20 µM, 100% = cells with rucaparib alone) 97.2% | viability ([17]; at 1.25 µM, OCI-P5x cells, with rucaparib 20 µM, 100% = cells with rucaparib alone) 96.1% | viability ([17]; at 1.25 µM, OCI-P5x cells, without rucaparib) 95.3% | viability ([17]; at 5 µM, OCI-P5x cells, with rucaparib 20 µM, 100% = cells with rucaparib alone) 96.1% | viability ([17]; at 5 µM, OCI-P5x cells, without rucaparib) 94.8%
inactive: nuclear beta-catenin stimulation ([15]; at 10 µM) 13.4% | viability decrease (inhibition) [8] 31% | fold change [16, 20] 0.925 | z-score [11, 18] -0.536 | viability ([17]; at 0.000305 µM, OCI-C5x cells, with rucaparib 10 µM, 100% = cells with rucaparib alone) 105% | viability ([17]; at 0.000305 µM, OCI-C5x cells, without rucaparib) 123% | viability ([17]; at 0.000305 µM, OCI-P5x cells, with rucaparib 20 µM, 100% = cells with rucaparib alone) 112% | viability ([17]; at 0.000305 µM, OCI-P5x cells, without rucaparib) 115% | viability ([17]; at 0.00122 µM, OCI-C5x cells, without rucaparib) 113% | viability ([17]; at 0.00122 µM, OCI-P5x cells, without rucaparib) 104% | viability ([17]; at 0.00488 µM, OCI-C5x cells, with rucaparib 10 µM, 100% = cells with rucaparib alone) 106% | viability ([17]; at 0.00488 µM, OCI-C5x cells, without rucaparib) 116% | viability ([17]; at 0.00488 µM, OCI-P5x cells, without rucaparib) 111% | viability ([17]; at 0.0195 µM, OCI-C5x cells, with rucaparib 10 µM, 100% = cells with rucaparib alone) 105% | viability ([17]; at 0.0195 µM, OCI-C5x cells, without rucaparib) 120% | viability ([17]; at 0.0195 µM, OCI-P5x cells, with rucaparib 20 µM, 100% = cells with rucaparib alone) 101% | viability ([17]; at 0.0195 µM, OCI-P5x cells, without rucaparib) 108% | viability ([17]; at 0.0781 µM, OCI-C5x cells, with rucaparib 10 µM, 100% = cells with rucaparib alone) 100% | viability ([17]; at 0.0781 µM, OCI-C5x cells, without rucaparib) 107% | viability ([17]; at 0.0781 µM, OCI-P5x cells, with rucaparib 20 µM, 100% = cells with rucaparib alone) 108% | viability ([17]; at 0.0781 µM, OCI-P5x cells, without rucaparib) 109% | viability ([17]; at 0.313 µM, OCI-C5x cells, with rucaparib 10 µM, 100% = cells with rucaparib alone) 107% | viability ([17]; at 0.313 µM, OCI-C5x cells, without rucaparib) 114% | viability ([17]; at 0.313 µM, OCI-P5x cells, without rucaparib) 101% | viability ([17]; at 1.25 µM, OCI-C5x cells, with rucaparib 10 µM, 100% = cells with rucaparib alone) 107% | viability ([17]; at 1.25 µM, OCI-C5x cells, without rucaparib) 115% | viability ([17]; at 5 µM, OCI-C5x cells, with rucaparib 10 µM, 100% = cells with rucaparib alone) 117% | viability ([17]; at 5 µM, OCI-C5x cells, without rucaparib) 144%
7750: cell count [16, 22]
0.866: fold change [16, 21]
8380: cell count [16, 23]
-0.851: z-score [11, 19]
